Data on 23 molecules can be found in ChEMBL document CHEMBL3988442, “University of Dundee, Small-Polar-MMV Screening Library” (2021).

The test system of the assay is Leishmania donovani. As to the kind of experiment: Leishmania intramacrophage assay. Type of assay: functional, organism-based. More on the design: scale not given: in the data most compounds retested in dose-response had high values.

Out of some 69,000 compounds screened, about 1,000 (1.4%) showed an effect of 50% or more. The entries come from a sample that favours strong results as a whole.

Regarding `CC(C)N1CC(c2ncc(-c3ccc4c(c3)OCCO4)[nH]2)CC1=O` (stereo not drawn), the “Percent Effect” value (30.3 µM, […]) was 26.45%.
For `COc1ccccc1CCN[C@@H]1c2ccccc2C2(CCNCC2)[C@H]1O`, the “Percent Effect” value (30.3 µM, […]) was found to be 35.47%.
Turning to `O[C@H]1[C@H](NCCc2ccccn2)c2ccccc2C12CCNCC2`, the “Percent Effect” value (30.3 µM, […]) is -16.64%.
Still for that read-out and setting: to `Cc1ccc(CCN[C@@H]2c3ccccc3C3(CCNCC3)[C@H]2O)s1` belongs 84.2%; to `CNC(=O)[C@@H]1C[C@H]2CN(Cc3csc(C)n3)C[C@H]2N1C(C)C.O=C(O)C(F)(F)F.O=C(O)C(F)(F)F`, 29.27%; to `CC(C)C(C)N1Cc2cccc(NCC(=O)N(C)C)c2C1` (stereo not drawn), 29.96%.
With `CC(C)N1Cc2cccc(NCC(=O)N(C)C3CCCCC3)c2C1`, the “Percent Effect” value (30.3 µM, […]) is on record as 17.74%.
Regarding `CC(C)N1Cc2cccc(NCC(=O)N(C)C)c2C1`, the “Percent Effect” value (30.3 µM, […]) was determined as 62.8%.
Regarding `Cc1cc(NC(=O)NCC2COc3ccccc3C2)no1` (stereo not drawn), the “Percent Effect” value (30 µM) is recorded as -28.91%.
With `Fc1ccc(CN2CCO[C@H]3[C@H](OCc4ccncc4)CC[C@@H]32)cc1.O=C(O)C(F)(F)F.O=C(O)C(F)(F)F`, the “Percent Effect” value (30.3 µM, […]) worked out at 43.4%.
`Fc1ccccc1CN1C[C@H](OCC2CCOCC2)[C@H]2OCCC[C@H]21.O=C(O)C(F)(F)F`: where the note is “30.3 µM, […]”, the “Percent Effect” value is on record as -19.24%.
In the case of `CN(C)C(=O)CO[C@@H]1CN(Cc2ccccc2F)[C@@H]2CCCO[C@@H]21.O=C(O)C(F)(F)F`, the “Percent Effect” value (30.3 µM, […]) is on record as 10.19%.
Turning to `Cc1cccc(CN2CCO[C@H]3[C@@H](OCc4ccncc4)CC[C@@H]32)n1.O=C(O)C(F)(F)F.O=C(O)C(F)(F)F.O=C(O)C(F)(F)F`, under “30.3 µM, […]”, the “Percent Effect” value is reported as 12.49%.
On to `Fc1ccccc1CN1C[C@@H](OCc2ccncc2)[C@H]2OCCC[C@H]21.O=C(O)C(F)(F)F.O=C(O)C(F)(F)F`, for which the “Percent Effect” value (30 µM, 30.03 µM) was 54.27%.
Turning to `COc1ccc(CN2CCO[C@H]3[C@H](OCc4ccncc4)CC[C@@H]32)cc1.O=C(O)C(F)(F)F.O=C(O)C(F)(F)F`, the “Percent Effect” value (30.3 µM, […]) turned out to be 60.6%.
In the case of `Cn1cc(S(=O)(=O)N(Cc2ccc(F)cc2F)C2CC2)cc1C(N)=O`, the “Percent Effect” value (30.3 µM, […]) worked out at 34.27%.
Consider `CNS(=O)(=O)CC1CCCN1C(=O)c1ccc(C)c(C)c1` (stereo not drawn), for which the “Percent Effect” value (30.3 µM, […]) was -9.061%.
Turning to `O=c1cc(-c2ccccc2)nc2n1CCCCC2`, the “Percent Effect” value (30.3 µM, […]) is recorded as -39.42%.
As for `COCC(=O)NCc1cc2n(n1)CCCN(CCCC1CCCC1)C2`, under “30.3 µM, […]”, the “Percent Effect” value is 20.98%.
In the case of `COCC(=O)N1CCC2(CCN(c3cnn(C)c3)C2=O)C1` (stereo not drawn), the “Percent Effect” value (30.3 µM, […]) was 13.44%.
Regarding `O=C([C@@H]1C[C@@H]2CCN(C3CCOCC3)C[C@@H]2O1)N1CCOCC1`, under “30.3 µM, […]”, the “Percent Effect” value worked out at 9.764%.
On to `Cc1nn(C)cc1CN(C)C(=O)c1cnccn1`, for which, for the setting “30.3 µM, […]”, the “Percent Effect” value is reported as -25.04%.
With `CCC(=O)NCCNC(=O)c1nn(C)c(C)c1Cl`, where the note is “30.3 µM, […]”, the “Percent Effect” value is reported as -0.8741%.
